Data reported in ChEMBL document CHEMBL1157539, “Thousands of chemical starting points for antimalarial lead identification” (Nature, 2010).
Several values for one entry are separate records, joined by “and”; a condition that tells them apart may be missing. Equal entries are not always repeated.

What was measured:
Format in all cases: functional
Plasmodium falciparum [1] = assay: GSK_TCMDC: Inhibition of Plasmodium falciparum 3D7 in whole red blood cells, using parasite LDH activity as an index of growth. Test compounds present at 2uM
Plasmodium falciparum [2] = assay: GSK_TCMDC: Inhibition of Plasmodium falciparum Dd2 in whole red blood cells, using parasite LDH activity as an index of growth. Test compounds present at 2uM
HepG2 = assay: GSK_TCMDC: Percent inhibition of human HepG2 cell line. Test compounds present at 10uM.

Row | Compound | Inhibition (Plasmodium falciparum [1]) | Inhibition (Plasmodium falciparum [2]) [%] | Inhibition (HepG2) [%]
1 | COc1ccc2ncc(F)c(CCN3CCC(NCc4cc(C)c5c(c4)OCCO5)CC3)c2n1.Cl | 100% | 67 | 20
2 | CC(C)(C)OC(=O)c1c(NC(=O)/C=C/c2ccc(O)c(O)c2)sc2c1CCCC2 | 97% | 77 | 4
3 | CNC(=O)COC(=O)c1c2c(nc3ccccc13)C(=Cc1ccc3c(c1)OCO3)CCC2 | 83% | 36 | 7
4 | O=C(Nc1nc(-c2cc(F)ccc2F)cs1)c1cncc(Br)c1 | 85% | 3 | 16
5 | O=C(NCCCCN1CCC(c2ccc3ccccc3c2)CC1)c1ccc(NC(=O)c2ccc(Cl)cc2)cc1 | 100% | 93 | 24
6 | CCN(CC)CCCC(C)Nc1c2cc(OC)ccc2nc2cc(Cl)c([N+](=O)[O-])cc12 (stereo not drawn) | 100% | 89 | 12
7 | COc1ccc(O)c(C(=O)c2cc(C(=O)NCCc3ccccc3)c(=O)n(CCc3ccccc3)c2)c1 | 97% | 18 | 11
8 | O=C(Nc1ccc2c(c1)OCO2)NC1CCN(c2ccnc(NCc3ccc(F)cc3)n2)CC1 | 88% | 15 | 33
9 | COC(=O)c1cccc(CNCc2ccc(-c3ccc(-c4nc5cccc(C)c5[nH]4)cc3)cc2)c1.O=C(O)C(F)(F)F | 100% | 86 | 17
10 | CCOc1ccc(S(=O)(=O)N(C)c2ccc(OCC(=O)Nc3nccs3)cc2)cc1 | 95% | 4 | 8
11 | CC(=O)Nc1ccc(C(=O)Nc2ccc(-c3cccc(-c4nc5cc(F)ccc5[nH]4)c3)cc2)cn1 | 100% | 84 | 13
12 | CC(=NNC(S)=Nc1ccccc1Cl)c1ccccn1 | 100% | 99 | 69
13 | CC(=O)NCCNCc1cccc(C(=O)NCc2cccc(C(F)(F)F)c2)c1 | 95% | 0 | 1
14 | Cc1nc2ccccc2c(=O)n1NCc1ccc(Cl)c(Cl)c1 | 96% | 92 | 12
15 | O=C(Cc1ccc[n+]([O-])c1)Nc1cccc(-c2cccc(-c3nc4cc(C(F)(F)F)ccc4[nH]3)c2)c1 | 92% | 99 | 41
16 | CN(C)CCN(C)C(=O)c1cc(-c2ccncc2)c(-c2ccc(Cl)c(O)c2)o1.Cl | 97% | 34 | 0
17 | CC[C@H]1CN2CCc3cc(OC)c(OC)cc3[C@@H]2C[C@@H]1C[C@H]1NCCc2cc(OC)c(OC)cc21 [EMETINE] | 100% | 99 | 43
18 | CC(=O)N1N=C(c2ccc(Cl)cc2)Sc2c1nc(C1CCCCC1)n2C(C)=O | 100% | 67 | 1
19 | O=C(O)C(F)(F)F.Oc1ccc(CCNc2nc(NCCOc3ccccc3-c3ccccc3)nc(N3CCNCC3)n2)cc1 | 93% | 17 | 22
20 | COc1ccc2nccc(NCC3(O)CCN(CC(O)c4ccc5c(c4)NC(=O)CS5)CC3)c2n1.Cl (stereo not drawn) | 100% | 3 | 3
21 | C=CCC1OC(=O)c2cc(OC)cc(OC)c21 (stereo not drawn) | 95% | 100 | 100

Row | Compound | Inhibition (Plasmodium falciparum [1]) | Inhibition (Plasmodium falciparum [2]) [%] | Inhibition (HepG2) [%]
22 | CC(=O)Nc1ccc(OCCCCN(Cc2ccccc2C(F)(F)F)c2ccc(C#N)c(C(F)(F)F)c2)c(Cl)c1 | 98% | 71 | 0
23 | CN1CCN(C(C(=O)NCc2cc(Cl)cc(Cl)c2)c2ccc(NC(=O)Nc3ccccc3)cc2)CC1.O=C(O)C(F)(F)F (stereo not drawn) | 98% | 43 | 23
24 | O=C(Nc1cccc(C(F)(F)F)c1)Nc1nc2ccc([N+](=O)[O-])cc2s1 | 100% | 76 | 81
25 | CCC(CSC1CCCCC1)N(C)CCN(C)C(CC)CSC1CCCCC1.Cl (stereo not drawn) | 98% | 98 | 84
26 | COc1cc(C2Nc3ccc4ccccc4c3C3=C2C(=O)CC(C)(C)C3)ccc1Oc1ccc([N+](=O)[O-])cc1C#N (stereo not drawn) | 99% | 94 | 8
27 | CSc1ccc(CN2CCC(NC(=O)c3ccc(-c4cccc(C(F)(F)F)c4)s3)CC2)cc1.O=C(O)C(F)(F)F | 90% | 9 | 68
28 | Cc1nc2ccc3ccc(CNc4ccc5c(c4)CN([C@H](CCC(=O)O)C(=O)O)C5=O)cc3c2c(=O)[nH]1 | 87% | 90 | 38
29 | COC(=O)c1ccc(OCC(O)CO)cc1O (stereo not drawn) | 100% | 23 | 4
30 | C#CCNCc1ccc(-c2ccc(-c3nc4cc(C(F)(F)F)ccc4[nH]3)s2)cc1.O=C(O)C(F)(F)F | 98% | 28 | 37
31 | O=C(/C=C/c1ccccc1Cl)Nc1ccc(Br)c(OCCN2CCN(CCN3CCOCC3)CC2)c1.O=C(O)C(=O)O | 98% | 91 | 22
32 | Cc1cc(N)c2cc(NC(=O)c3cc4ccccc4s3)ccc2n1 | 100% | 99 | 100
33 | Cc1[nH]c(C)c(-c2ccc(-c3ccccc3C(F)(F)F)nc2)c(=O)c1Br | 97% | 96 | 0
34 | O=C1Nc2cccc3c2C1(CCCCN1CCC(c2cc4ccncc4[nH]2)CC1)CCC3 (stereo not drawn) | 99% and 97% | 0 | 0
35 | O=C(O)C(F)(F)F.c1cc(CNCC2CCN(CC3CCCCC3)CC2)cc(-n2ccnc2)c1 | 100% | 99 | 18
36 | Clc1ccc(-c2ccc(CNCCCN3CCCC3)cc2)cc1 | 91% | 21 | 47
37 | O=C(CCCCCNC(=O)c1ccc(O)c(-c2ccc(Cl)c(Cl)c2)c1)NC1CCCCCC1 | 92% | 3 | 0
38 | Cc1cccc2nc(-c3ccc(-c4ccc(CN5CCCC(O)C5)cc4)s3)[nH]c12.O=C(O)C(F)(F)F (stereo not drawn) | 100% | 29 | 38
39 | CCCOC(=O)C1=C(C)NC2=C(C(=O)CC(c3ccc(OC)c(OC)c3)C2)C1c1cccc(O)c1 (stereo not drawn) | 100% | 99 | 0
40 | Br.CC(CON1C(N)=NC(N)=NC1(C)C)c1ccc(Cl)cc1Cl (stereo not drawn) | 97% | 95 | 64
41 | COc1ccc2nc(-c3ccccc3)cc(N/N=C/c3ccc([N+](=O)[O-])o3)c2c1 | 100% | 99 | 90
42 | CCc1ccc(NC(=O)c2ccc(CN3CCCN(Cc4cccc(C)c4)CC3)cc2)cc1.O=C(O)C(F)(F)F | 80% | 0 | 53

Row | Compound | Inhibition (Plasmodium falciparum [1]) | Inhibition (Plasmodium falciparum [2]) [%] | Inhibition (HepG2) [%]
43 | O=C(Nc1cccc(-c2ccc(CN3CCCC3)cc2)c1)c1ccc(F)cc1.O=C(O)C(F)(F)F | 92% | 9 | 23
44 | CC(C)Cc1ccc(N2CCN(CCCCNC(=O)c3ccc(NC(=O)c4ccc(Cl)c(Cl)c4)cc3)CC2)cc1 | 94% | 25 | 21
45 | COc1ccc(CNC(=O)C2Cc3ccccc3CN2Cc2ccc3ccccc3c2)cc1 (stereo not drawn) | 96% | 84 | 15
46 | CC(=O)c1cccc(NC(=O)c2ccc(Cl)c(S(=O)(=O)N3CCc4ccccc43)c2)c1 | 93% | 11 | 13
47 | OC(CNCc1ccccc1OCc1ccccc1)c1cccc(I)c1 (stereo not drawn) | 100% | 100 | 2
48 | Fc1ccccc1CNc1ncc(-c2ccsc2)c(-c2nccs2)n1 | 86% | 71 | 11
49 | Cc1cc2nc(-c3ccc(/C=C/C(=O)NCCCc4ccccc4)cc3)[nH]c2cc1C | 96% | 13 | 15
50 | CCOc1cc(C(C)C)ccc1N1CCN(CCCCNC(=O)c2ccc(NC(=O)c3ccc(Cl)cc3)cc2)CC1 | 100% | 97 | 28
51 | Nc1nc(N)c2cc(NS(=O)(=O)c3ccc(-c4ccccc4)cc3)ccc2n1 | 100% | 54 | 7
52 | CO/C(=C\C=C\c1cc2cc(Cl)c(Cl)cc2[nH]1)C(=O)NCCCNC12CC3CC(CC(C3)C1)C2 | 99% | 76 | 29
53 | Cl.O=S(=O)(Nc1cc2c(cc1O)CCN(C1CCC1)CC2)c1ccc(-c2ccc(F)cc2)cc1 | 100% | 99 | 16
54 | CC[C@]1(C)C[C@@H](NC(=O)NC(=O)c2ccc(OC)cc2)[C@]2(C)[C@H](C)CC[C@]3(CCC(=O)[C@H]32)[C@@H](C)[C@@H]1OC(=O)NC(=O)c1ccc(OC)cc1 | 100% | 98 | 10
55 | Cl.NOCCCCOc1cc(Cl)c(Cl)cc1Cl | 92% | 5 | 6
56 | O=C(O)C(F)(F)F.c1cc(CN2CCN(c3ccncc3)CC2)cc(-c2ccc(-c3nc4ccccc4[nH]3)s2)c1 | 100% | 100 | 59
57 | COc1ccc(NC(=O)[C@H](CC(C)C)Nc2cc(C)nc(NCC3CCCCC3)n2)cc1.O=C(O)C(F)(F)F | 100% | 92 | 7
58 | CCCCCN1CCCC1CNS(=O)(=O)c1ccc(C(=O)Nc2ccc(C(F)(F)F)cc2)cc1.O=C(O)C(F)(F)F (stereo not drawn) | 87% | 0 | 19
59 | COc1ccc2nccc([C@@H](O)CN3CCC(NC(=O)c4nc(Cl)c(Cl)c(N)c4Cl)CC3)c2c1.CS(=O)(=O)O | 87% | 17 | 16
60 | CCc1ccc(C2CCN(CCCCNC(=O)c3ccc(-c4ccc(Cl)cc4)cc3)CC2)c(O)c1 | 100% | 99 | 48
61 | CCCCOc1cc(CNCCCCCCNCc2cc(OCCCC)cc3ccccc23)c2ccccc2c1.CS(=O)(=O)O | 100% | 92 | 99
